For 88 molecules, activation results are on record in PubChem BioAssay AID652039 (The Scripps Research Institute Molecular Screening Center, 2013).

Structures are written as SMILES. Screen size: about 370,000 compounds; about 3,300 (0.89%) were called active.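 How the source made its calls: active means activation above the mean of all tested compounds plus 3 SD, computed per campaign excluding outliers beyond control limits (cut at about 13% in these data); inactive means the rest.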 The list comes from a sample in which actives are over-represented; it also holds similar structures and randomly drawn compounds.

The test deals with Kallikrein-7 (Homo sapiens) (UniProt P49862). The test can be described thus: activation of human kallikrein-7 proenzyme – biochemical, fluorescence intensity, primary screen (AID 652039). Conditions: purified proKLK7, EDANS-DABCYL substrate fluorescence; at 7 µM; stronger effect = higher value; 100% is mature enzyme control, 0% vehicle.
Chain of Kallikrein-7 (Homo sapiens) (P49862 whole entry, looked up): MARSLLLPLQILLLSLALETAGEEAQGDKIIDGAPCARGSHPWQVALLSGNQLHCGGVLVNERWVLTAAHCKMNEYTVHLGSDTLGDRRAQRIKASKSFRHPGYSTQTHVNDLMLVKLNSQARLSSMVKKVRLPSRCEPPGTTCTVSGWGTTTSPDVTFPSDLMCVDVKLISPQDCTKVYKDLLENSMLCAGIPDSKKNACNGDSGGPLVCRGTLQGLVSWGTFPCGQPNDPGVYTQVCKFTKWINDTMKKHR
`COc1cc(C(=O)NC(=S)NCc2ccco2)cc(OC)c1OC`: the activation is 0.52% (inactive).

Consider `O=C(CSc1nc2ccccc2nc1N1CCCCC1)N1CCN(S(=O)(=O)c2cccc([N+](=O)[O-])c2)CC1`, for which the activation was 0.08% (inactive).

For the molecule `COc1ccc(N2CCN(C(=O)Cn3cnc4sc(C)c(S(=O)(=O)N5CCOCC5)c4c3=O)CC2)cc1`, the activation was -0.12% (inactive).

`CCOC(=O)[C@]12CCCC3=C1N(CCC3)C(=O)[C@@H](CC(=O)NCc1cccs1)C2`: the activation was -0.54% (inactive).

As for `O=C(NCCC1=CCCCC1)C1CCN(S(=O)(=O)c2ccc(Cl)s2)CC1`, the activation is 0.13% (inactive).

Turning to `Cc1c(CC(=O)NCC(=O)NCC(=O)O)c(=O)oc2cc3oc4c(c3cc12)CCCC4`, the activation was -11.5% (inactive).

For the molecule `Cc1ccc(-n2c(SCC(=O)Nc3ccc(S(=O)(=O)Nc4nccs4)cc3)nnc2-c2ccccn2)cc1`, the activation is 0.68% (inactive).

As for `Cc1ccc2nc3c(cc(C(=O)NCCc4ccccc4)c(=N)n3CC3CCCO3)c(=O)n2c1` (stereo not drawn), the activation was 25.4% (active).

Consider `CCCCNC(=O)C[C@H]1C[C@@]2(C(=O)OC)C(=C[C@H](COCc3ccccc3)O[C@@H]2C)N(Cc2ccc(Cl)cc2Cl)C1=O`, for which the activation was -0.06% (inactive).

Consider `COC(=O)C1CN(CCc2ccccc2)CCS(=O)(=O)N1Cc1cccc(Cl)c1` (stereo not drawn), for which the activation is -0.14% (inactive).

As to `CCCc1nnc(NC(=O)CCC(=O)N2CCN(S(=O)(=O)c3ccc(OC)cc3)CC2)s1`, the activation is -0.03% (inactive).

Turning to `CN(C)C(=O)c1cc(Br)ccc1Cl`, the activation is -0.57% (inactive).

With `CN(C)C(=O)c1coc2nc3ccccc3nc12`, the activation is 39.4% (active).

With `COc1ccc(C)cc1N(C)C(=O)c1coc(=O)c2ccccc12`, the activation was 0.1% (inactive).

In the case of `C=CCN(C)CC#Cc1ccccc1`, the activation was -0.36% (inactive).

`CCCCCN1CCCCC(NC(=O)C(C)CCC)C1=O` (stereo not drawn): the activation was 0.5% (inactive).

As for `O=C(CNS(=O)(=O)c1ccccc1F)N1CCN(c2ccccn2)CC1`, the activation is -0.03% (inactive).

Turning to `O=C(NCCN1CCOCC1)c1cc(-c2cccs2)nc2ccccc12`, the activation is 18.3% (active).

`CN(C)CCNC(=O)c1ccc(Cl)c2cc3ccccc3nc12`: the activation was 6.31% (inactive).

Regarding `O=C(NCCCN1CCOCC1)c1cnn2c(-c3ccccc3)cc(-c3ccccc3)nc12`, the activation is -3.01% (inactive).

Regarding `CCCCN(C)CCCNC(=O)c1cc(-c2cccs2)nc2ccccc12`, the activation was 47.9% (active).

As to `CCOc1ccccc1-c1cc(C(=O)N/N=C(\C)c2cccnc2)c2ccccc2n1`, the activation is -4.03% (inactive).

Take `O=C(NNC(=O)c1cc(-c2ccccc2Cl)nc2ccccc12)c1csc(N2CCOCC2)n1`: the activation was -0.59% (inactive).

In the case of `CCOC(=O)c1ccc(N2C(=O)CC(N(C)Cc3ccccc3)C2=O)cc1` (stereo not drawn), the activation is 0.66% (inactive).

Regarding `Cc1ccc(C(=O)N(Cc2ccccn2)CC2CCCO2)cc1` (stereo not drawn), the activation was -0.88% (inactive).

For `CN(C(=O)c1ccccc1)c1nccnc1C#N`, the activation is -0.08% (inactive).

Take `Cn1cccc1/C=N/NC(=O)CNc1cccc2ccccc12`: the activation is 22.8% (active).

With `COC(=O)c1ccc(C2C3=C(Nc4nnnn42)c2ccccc2OC3)cc1` (stereo not drawn), the activation is 30.4% (active).

As to `COc1ccc(CCC(=O)Nc2ccc(Cl)c(S(=O)(=O)N3CCOCC3)c2)cc1OC`, the activation was 0.18% (inactive).

As to `O=C(Nc1ccc(Br)cc1)OCCN1C(=O)CCC12CCC(c1ccccc1)CC2` (stereo not drawn), the activation was 0.49% (inactive).

Regarding `O=C(c1cccnc1)N(c1cc2sc(=O)oc2c2ccccc12)S(=O)(=O)c1ccccc1`, the activation was -0.78% (inactive).

For the molecule `COC(=O)c1cccc(Cn2ccc3ccc(-c4ccc5ccn(C(=O)c6ccccc6C)c5c4)cc32)c1`, the activation is -10.5% (inactive).

Take `CCN(CC)CCCC(C)n1c2nc(=O)[nH]c(=O)c-2nc2cc(Cl)ccc21` (stereo not drawn): the activation was 75.5% (active).

Consider `COc1nc(N=C(N)N)nc2c(C)cccc12`, for which the activation is 22.7% (active).

With `Cc1cccc(N(C)C(=O)c2cc3c(=O)[nH]c4ccc(C)cc4c3s2)c1`, the activation is -0.34% (inactive).

Take `CCCNC(=O)Nc1ccc2c(c1)C(=O)N(C)[C@H]1CC[C@H](CC(=O)NCC3CCCCC3)O[C@@H]1CO2`: the activation is 0.14% (inactive).

Regarding `Cc1cc(C(=O)OCC(=O)NCc2ccco2)c(C)n1-c1ccccc1`, the activation was 0.45% (inactive).

Turning to `CS(=O)(=O)N(CC(O)Cn1c2ccccc2c2ccccc21)c1cccc2ccccc12` (stereo not drawn), the activation was -1.25% (inactive).

Consider `COc1ccc(C2CC=C(C(=O)O)C(c3ccccc3F)N2S(=O)(=O)c2ccc(C)cc2)cc1OC` (stereo not drawn), for which the activation was 0.12% (inactive).

For `Cc1ccc(C2Nc3ccccc3C(=O)N2CCN2CCNC2=O)cc1` (stereo not drawn), the activation was 39.3% (active).

Consider `O=S1(=O)c2ccc(Br)cc2OC[C@@H](Cc2ccccc2)N1Cc1cn(Cc2ccco2)nn1`, for which the activation is 0.26% (inactive).

Take `C[C@@H]1ON(C)[C@H]2C[C@H]3c4[nH]c5cccc(-c6ccc7c(c6)OCO7)c5c4CCN3C[C@@H]12`: the activation is 0.38% (inactive).

For `COc1cccc(-c2nnc(N(C)C(=O)c3ccno3)s2)c1`, the activation was 0.14% (inactive).

As to `c1cc(-c2ccc3[nH]ccc3c2)n2ccnc2c1`, the activation was 3.83% (inactive).

Turning to `CCc1nnc(NC(=O)CSc2nc3ccccc3c(=O)n2CCCOC)s1`, the activation is 0.09% (inactive).

In the case of `CCOC(=O)[C@]12CCCC=C1N(CCCOC)C(=O)[C@@H]2CC(=O)N1CCOCC1`, the activation was 0.35% (inactive).

On to `O=C(NCCN1CCN(Cc2ccccc2)CC1)c1cc2c(=O)[nH]c3ccccc3c2s1`, for which the activation was -1.14% (inactive).

On to `CCCc1cc(=O)oc2c(C)c(OC(C)C(=O)NCC(O)c3ccccc3)ccc12` (stereo not drawn), for which the activation was -0.01% (inactive).

Regarding `O=c1oc2c(CN3CCCCC3)c(O)ccc2c2c1CCCCC2`, the activation is 68.2% (active).

Regarding `O=C(NCc1cccnc1)c1cc(S(=O)(=O)N2CCOCC2)c(Cl)cc1Cl`, the activation was -0.01% (inactive).

As to `COC(=O)c1cc(C(=O)OC)cc(N2C(=O)CC(N3CCN(c4ccccc4)CC3)C2=O)c1` (stereo not drawn), the activation was -0.42% (inactive).

With `CN(CCc1ccccn1)C1CCCN(S(=O)(=O)c2ccccc2Cl)C1` (stereo not drawn), the activation was 0% (inactive).

For `COC(=O)[C@]12C[C@H](CC(=O)NCc3ccccc3)C(=O)N(CCC3=CCCCC3)C1=C[C@H](C(C)C)O[C@@H]2C1CC1`, the activation was 0.56% (inactive).

Consider `COc1cccc(N(C)C(=O)[C@@H](C)[C@@H](O)c2ccc3ccccc3c2)c1`, for which the activation was -0.02% (inactive).

As for `CN(C)CCN1CCN(c2cc(-c3cccc(Cl)c3)nc3ccnn23)CC1`, the activation was 18.8% (active).

For the molecule `COc1ccc(-c2onc(C)c2-c2ccc3c(c2)OCCO3)c(O)c1`, the activation was -0.06% (inactive).

With `COc1ccc(C(=O)OCCN(C)C2CN(Cc3cn(Cc4cccc(C)c4)nn3)S(=O)(=O)C2)cc1OC` (stereo not drawn), the activation was 0% (inactive).

With `COC(=O)c1ccc(C(=O)OC)c(NC(=S)N2CCCCC2)c1`, the activation was -1.87% (inactive).

Take `O=C(NCCO)c1cccc(-c2cccc3nccn23)c1`: the activation is 1.32% (inactive).

Take `CCOC(=O)COc1cc(OCC(=O)OCC)c2c(=O)cc(-c3ccccc3)oc2c1`: the activation is 13.1% (active).

For the molecule `CCOC(=O)c1oc2c(CN3CCN(C)CC3)c(O)ccc2c(=O)c1-c1ccc(Br)cc1`, the activation was 0.69% (inactive).

For the molecule `CS(=O)(=O)Nc1ccc(C(=O)N2CCCC2)cc1`, the activation is 0.41% (inactive).

For `COc1ccc(OC)c(Cc2cnc3nc(N)nc(N)c3c2C)c1`, the activation was -0.29% (inactive).

In the case of `CCNC(=S)Nc1ccc2c(c1)c(=O)n(C)n2Cc1ccc(Cl)cc1`, the activation was 21.2% (active).

`CN(C)c1ccc(C2Nc3ccccc3C(=O)N2NS(=O)(=O)c2ccccc2)cc1` (stereo not drawn): the activation is 4.94% (inactive).

Regarding `CC(=O)N1CCCN(C2=Nc3ccccc3Sc3ccccc32)CC1`, the activation was 0.25% (inactive).

With `CN(C)Cc1c(O)ccc2c(=O)c(-c3ccccc3Cl)coc12`, the activation is 40.3% (active).

Regarding `CCOCCCNC(=O)c1cc2c(=O)n3ccccc3nc2s1`, the activation was 40.6% (active).

In the case of `CCC(Oc1ccccc1)C(=O)OCC(=O)Nc1c(C)nn(-c2ccccc2)c1C` (stereo not drawn), the activation was -0.3% (inactive).

`O=C(OC12CCCN(C1)/C(=C/c1cccnc1)C2)C1CCCC1` (stereo not drawn): the activation is 0.01% (inactive).

On to `Cc1ccc(C(=O)C2CCN(CC(=O)NCCC(C)C)CC2)cc1`, for which the activation is 1.04% (inactive).

Take `CCn1c(SCC(C)=O)nc2sc3c(c2c1=O)CCCC3`: the activation is 0.36% (inactive).

With `COc1cc(C(=O)OC2CCOC2=O)c([N+](=O)[O-])cc1OC` (stereo not drawn), the activation is -0.39% (inactive).

Take `COC(=O)[C@]12C[C@H](CC(=O)NCc3cccc4ccccc34)C(=O)N(CCc3ccc(OC)c(OC)c3)C1=C[C@H](C1CCCC1)O[C@@H]2C`: the activation is 0.51% (inactive).

Consider `CCCCN(CC)CCNC(=O)CCNC(=O)Cn1ccc2ccccc2c1=O`, for which the activation was -0.2% (inactive).

In the case of `COc1ccc(-n2c(COc3ccccc3)nnc2SCC(=O)Nc2ccc3c(c2)OCO3)cc1`, the activation is 0.59% (inactive).

Regarding `CC(=O)N1CCc2cc(S(=O)(=O)NCCC(=O)N3CCCC3)ccc21`, the activation was 0.03% (inactive).

In the case of `CC(C)CNc1cccc2c1S(=O)(=O)N(Cc1cn(Cc3ccc(Cl)cc3)nn1)Cc1ccccc1O2`, the activation is -9.81% (inactive).

Regarding `O=C(C1CCN(S(=O)(=O)c2ccccc2)CC1)N1CCN(C2CCCCC2)CC1`, the activation is 0.53% (inactive).

Consider `O=C(CN1CCCc2ccccc21)NCc1ccc(F)cc1`, for which the activation is -0.07% (inactive).

For the molecule `Cc1ccc(C2=CCN(C)C(=O)N2c2ccc(Cl)cc2)cc1`, the activation was 0.11% (inactive).

Regarding `CC1(C)Oc2ccc3ccc(=O)oc3c2/C(=N/O)C1=O`, the activation was 206% (active).

In the case of `O=C(CSc1nnc(-c2ccccn2)n1-c1ccc(Cl)cc1)Nc1ccccc1-c1ccccc1`, the activation was 0.1% (inactive).

Regarding `Cc1ccccc1N1CCN(C2CCCN(C(=O)c3cn4c(C)cccc4n3)C2)CC1` (stereo not drawn), the activation is 0.45% (inactive).

As for `CN(CC1CCCO1)S(=O)(=O)c1ccc(C(=O)Nc2ccc(F)cc2)cc1` (stereo not drawn), the activation is -0.36% (inactive).

As to `CN(CCNC(=O)c1cc2c(-c3ccccc3F)nn(C)c2s1)C1CCCCC1`, the activation was -1.03% (inactive).

On to `COC(=O)c1ccccc1Oc1c(F)c(F)nc(N2CCOCC2)c1F`, for which the activation is 0.34% (inactive).

In the case of `O=C(NCc1ccco1)C1CCCN(S(=O)(=O)c2ccc(Cl)s2)C1` (stereo not drawn), the activation is -0.13% (inactive).
